From PMC9838217, “Structure of SALL4 zinc finger domain reveals link between AT-rich DNA binding and Okihiro syndrome”
Numbering of substitutions follows the chain as printed.

Key:
Assay in all cases: HT-SELEX; high values mean tight binding
Conditions in all cases: protein: recombinant; vector His6-GST; dsDNA, one strand shown
SALL4 ZFC4 WT (HT-SELEX) = target: T1, SALL4 ZFC4 WT (HT-SELEX) (Mus musculus, UniProt Q8BX22 870-940)
T1 sequence: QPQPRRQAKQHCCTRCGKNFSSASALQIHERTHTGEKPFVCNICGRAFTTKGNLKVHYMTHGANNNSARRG
Procedure, shortened: (§1)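 Each canonical k-mer's binding signal is its read fraction expressed as fold change over the initial random library. Reads came from MiSeq sequencing, scanned for 6-mers, after up to 6 triplicate cycles in which purified recombinant mouse SALL4 zinc finger cluster 4 (residues 870–940, 1 µg) bound library DNA (1.5 µg first cycle, 200 ng later) in 100 µl of 10 mM Tris–HCl pH 7.5, 50 mM NaCl, poly(dI-dC), DTT for 10 min at room temperature. Complexes were then Ni2+ bead-captured, washed, PCR-amplified and reselected.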

[1] = target: T2, SALL4 ZFC4 R900W (HT-SELEX) (Mus musculus, UniProt Q8BX22 870-940, R900W)
T2 sequence: T1 sequence with R31W
Procedure, shortened: as §1

[2] = target: T3, SALL4 ZFC4 G921D (HT-SELEX) (Mus musculus, UniProt Q8BX22 870-940, G921D)
T3 sequence: T1 sequence with G52D
Procedure, shortened: as §1

Sequence | binding signal (SALL4 ZFC4 WT (HT-SELEX)) | binding signal [1] | binding signal [2]
CCCATA | 0.844 ± 0.0635 fold-change vs cycle 0 | 0.917 ± 0.0435 fold-change vs cycle 0 | 0.905 ± 0.0367 fold-change vs cycle 0
AATCAT | 2.57 ± 0.14 fold-change vs cycle 0 | 2.12 ± 0.0633 fold-change vs cycle 0 | 1.93 ± 0.164 fold-change vs cycle 0
CGTATA | 1.19 ± 0.0262 fold-change vs cycle 0 | 1.2 ± 0.0145 fold-change vs cycle 0 | 1.18 ± 0.0335 fold-change vs cycle 0
CGGGTA | 0.363 ± 0.0204 fold-change vs cycle 0 | 0.435 ± 0.0153 fold-change vs cycle 0 | 0.521 ± 0.0456 fold-change vs cycle 0
CGACTC | 0.311 ± 0.0133 fold-change vs cycle 0 | 0.391 ± 0.0309 fold-change vs cycle 0 | 0.53 ± 0.0873 fold-change vs cycle 0
AGACCA | 0.701 ± 0.0172 fold-change vs cycle 0 | 0.823 ± 0.0201 fold-change vs cycle 0 | 0.91 ± 0.0215 fold-change vs cycle 0
CGAAGA | 0.723 ± 0.0365 fold-change vs cycle 0 | 0.802 ± 0.0443 fold-change vs cycle 0 | 0.859 ± 0.0315 fold-change vs cycle 0
AGTTAC | 1.44 ± 0.0411 fold-change vs cycle 0 | 1.56 ± 0.0396 fold-change vs cycle 0 | 1.49 ± 0.117 fold-change vs cycle 0
AGTTCG | 0.647 ± 0.0383 fold-change vs cycle 0 | 0.741 ± 0.0101 fold-change vs cycle 0 | 0.828 ± 0.0183 fold-change vs cycle 0
ACCCGT | 0.418 ± 0.0141 fold-change vs cycle 0 | 0.5 ± 0.0199 fold-change vs cycle 0 | 0.577 ± 0.0315 fold-change vs cycle 0
GGTACA | 0.743 ± 0.0263 fold-change vs cycle 0 | 0.823 ± 0.0156 fold-change vs cycle 0 | 0.894 ± 0.0191 fold-change vs cycle 0
CACCTG | 0.456 ± 0.0357 fold-change vs cycle 0 | 0.549 ± 0.0259 fold-change vs cycle 0 | 0.631 ± 0.0331 fold-change vs cycle 0
AATGAC | 1.18 ± 0.09 fold-change vs cycle 0 | 1.36 ± 0.06 fold-change vs cycle 0 | 1.3 ± 0.105 fold-change vs cycle 0
ACAAGT | 1.24 ± 0.0226 fold-change vs cycle 0 | 1.4 ± 0.0269 fold-change vs cycle 0 | 1.35 ± 0.0304 fold-change vs cycle 0
TAACAA | 2.11 ± 0.116 fold-change vs cycle 0 | 2.02 ± 0.138 fold-change vs cycle 0 | 1.81 ± 0.153 fold-change vs cycle 0
GTTGTA | 1.18 ± 0.0293 fold-change vs cycle 0 | 1.31 ± 0.0256 fold-change vs cycle 0 | 1.28 ± 0.0242 fold-change vs cycle 0
CCAAAA | 0.9105 ± 0.0059 fold-change vs cycle 0 | 0.953 ± 0.0119 fold-change vs cycle 0 | 0.997 ± 0.0429 fold-change vs cycle 0
ACCAGA | 0.795 ± 0.0237 fold-change vs cycle 0 | 0.921 ± 0.0435 fold-change vs cycle 0 | 0.947 ± 0.0126 fold-change vs cycle 0
CGATCA | 0.683 ± 0.0475 fold-change vs cycle 0 | 0.7718 ± 0.00739 fold-change vs cycle 0 | 0.896 ± 0.0609 fold-change vs cycle 0
AATTGC | 0.939 ± 0.042 fold-change vs cycle 0 | 0.962 ± 0.0218 fold-change vs cycle 0 | 1.04 ± 0.0209 fold-change vs cycle 0

Sequence | binding signal (SALL4 ZFC4 WT (HT-SELEX)) | binding signal [1] | binding signal [2]
GTTGCA | 0.582 ± 0.0571 fold-change vs cycle 0 | 0.661 ± 0.0273 fold-change vs cycle 0 | 0.75 ± 0.0252 fold-change vs cycle 0
AAGGAA | 1.46 ± 0.0939 fold-change vs cycle 0 | 1.66 ± 0.0995 fold-change vs cycle 0 | 1.49 ± 0.137 fold-change vs cycle 0
ATAAAT | 4.06 ± 0.373 fold-change vs cycle 0 | 2.56 ± 0.158 fold-change vs cycle 0 | 2.19 ± 0.239 fold-change vs cycle 0
CTAGCC | 0.314 ± 0.031 fold-change vs cycle 0 | 0.395 ± 0.0257 fold-change vs cycle 0 | 0.508 ± 0.064 fold-change vs cycle 0
ATCGAA | 1.17 ± 0.0408 fold-change vs cycle 0 | 1.16 ± 0.0416 fold-change vs cycle 0 | 1.2 ± 0.0145 fold-change vs cycle 0
ATGCCA | 0.517 ± 0.0281 fold-change vs cycle 0 | 0.565 ± 0.0177 fold-change vs cycle 0 | 0.695 ± 0.0326 fold-change vs cycle 0
AACACC | 0.749 ± 0.0181 fold-change vs cycle 0 | 0.848 ± 0.0177 fold-change vs cycle 0 | 0.89 ± 0.0213 fold-change vs cycle 0
AGAGCT | 0.658 ± 0.0205 fold-change vs cycle 0 | 0.784 ± 0.026 fold-change vs cycle 0 | 0.8909 ± 0.00859 fold-change vs cycle 0
CGTACG | 0.303 ± 0.0125 fold-change vs cycle 0 | 0.389 ± 0.029 fold-change vs cycle 0 | 0.481 ± 0.0656 fold-change vs cycle 0
ATACTA | 2.04 ± 0.115 fold-change vs cycle 0 | 2.07 ± 0.172 fold-change vs cycle 0 | 1.84 ± 0.179 fold-change vs cycle 0
ACCCTG | 0.474 ± 0.0232 fold-change vs cycle 0 | 0.563 ± 0.034 fold-change vs cycle 0 | 0.648 ± 0.0451 fold-change vs cycle 0
CATCCC | 0.525 ± 0.0193 fold-change vs cycle 0 | 0.59 ± 0.0178 fold-change vs cycle 0 | 0.652 ± 0.049 fold-change vs cycle 0
ACTCAT | 1.52 ± 0.0846 fold-change vs cycle 0 | 1.54 ± 0.0355 fold-change vs cycle 0 | 1.47 ± 0.11 fold-change vs cycle 0
AGCTTC | 0.709 ± 0.0328 fold-change vs cycle 0 | 0.839 ± 0.0164 fold-change vs cycle 0 | 0.895 ± 0.0229 fold-change vs cycle 0
CCTTGA | 0.879 ± 0.0172 fold-change vs cycle 0 | 1.041 ± 0.00922 fold-change vs cycle 0 | 1.05 ± 0.0247 fold-change vs cycle 0
ATCCAA | 1.28 ± 0.0363 fold-change vs cycle 0 | 1.37 ± 0.0499 fold-change vs cycle 0 | 1.32 ± 0.0492 fold-change vs cycle 0
TGGAAA | 1.28 ± 0.069 fold-change vs cycle 0 | 1.27 ± 0.0696 fold-change vs cycle 0 | 1.23 ± 0.0625 fold-change vs cycle 0
ACACGA | 0.663 ± 0.0255 fold-change vs cycle 0 | 0.777 ± 0.0248 fold-change vs cycle 0 | 0.869 ± 0.0214 fold-change vs cycle 0
AAGTGG | 0.762 ± 0.0311 fold-change vs cycle 0 | 0.891 ± 0.0548 fold-change vs cycle 0 | 0.909 ± 0.0639 fold-change vs cycle 0
ATTAGC | 1.14 ± 0.0454 fold-change vs cycle 0 | 1.18 ± 0.016 fold-change vs cycle 0 | 1.2 ± 0.034 fold-change vs cycle 0

Sequence | binding signal (SALL4 ZFC4 WT (HT-SELEX)) | binding signal [1] | binding signal [2]
CAGTGC | 0.318 ± 0.0186 fold-change vs cycle 0 | 0.355 ± 0.00797 fold-change vs cycle 0 | 0.491 ± 0.0442 fold-change vs cycle 0
AACTAA | 2.02 ± 0.0351 fold-change vs cycle 0 | 2.07 ± 0.133 fold-change vs cycle 0 | 1.82 ± 0.176 fold-change vs cycle 0
AGGTAG | 0.817 ± 0.0419 fold-change vs cycle 0 | 0.986 ± 0.0401 fold-change vs cycle 0 | 0.998 ± 0.0166 fold-change vs cycle 0
AAGACG | 0.635 ± 0.0182 fold-change vs cycle 0 | 0.735 ± 0.023 fold-change vs cycle 0 | 0.815 ± 0.0404 fold-change vs cycle 0
GTATAA | 2.08 ± 0.124 fold-change vs cycle 0 | 1.96 ± 0.165 fold-change vs cycle 0 | 1.74 ± 0.197 fold-change vs cycle 0
CTCCAC | 0.493 ± 0.0188 fold-change vs cycle 0 | 0.564 ± 0.0173 fold-change vs cycle 0 | 0.646 ± 0.0596 fold-change vs cycle 0
AGACAG | 0.803 ± 0.00959 fold-change vs cycle 0 | 0.914 ± 0.0204 fold-change vs cycle 0 | 0.943 ± 0.0351 fold-change vs cycle 0
TGAACA | 1.29 ± 0.0296 fold-change vs cycle 0 | 1.4 ± 0.0577 fold-change vs cycle 0 | 1.36 ± 0.0684 fold-change vs cycle 0
AGGTGG | 0.487 ± 0.0135 fold-change vs cycle 0 | 0.556 ± 0.0106 fold-change vs cycle 0 | 0.647 ± 0.0454 fold-change vs cycle 0
ATCACC | 0.917 ± 0.0379 fold-change vs cycle 0 | 0.988 ± 0.0223 fold-change vs cycle 0 | 1.06 ± 0.0273 fold-change vs cycle 0
CCTTAC | 0.944 ± 0.0541 fold-change vs cycle 0 | 1.06 ± 0.0559 fold-change vs cycle 0 | 1.04 ± 0.0333 fold-change vs cycle 0
AACCCT | 0.85 ± 0.042 fold-change vs cycle 0 | 0.958 ± 0.0297 fold-change vs cycle 0 | 0.971 ± 0.0387 fold-change vs cycle 0
AGTGTA | 1.32 ± 0.061 fold-change vs cycle 0 | 1.43 ± 0.0767 fold-change vs cycle 0 | 1.36 ± 0.1 fold-change vs cycle 0
GCAAAA | 0.804 ± 0.0195 fold-change vs cycle 0 | 0.786 ± 0.0174 fold-change vs cycle 0 | 0.873 ± 0.0736 fold-change vs cycle 0
AGAAAT | 2.29 ± 0.182 fold-change vs cycle 0 | 2.02 ± 0.161 fold-change vs cycle 0 | 1.78 ± 0.161 fold-change vs cycle 0
ACGCAA | 0.452 ± 0.0105 fold-change vs cycle 0 | 0.521 ± 0.02 fold-change vs cycle 0 | 0.635 ± 0.0427 fold-change vs cycle 0
GTATGA | 1.51 ± 0.0577 fold-change vs cycle 0 | 1.49 ± 0.0331 fold-change vs cycle 0 | 1.38 ± 0.0706 fold-change vs cycle 0
GAAACC | 0.748 ± 0.0342 fold-change vs cycle 0 | 0.843 ± 0.0163 fold-change vs cycle 0 | 0.916 ± 0.0216 fold-change vs cycle 0
ATGGTC | 0.721 ± 0.0351 fold-change vs cycle 0 | 0.8234 ± 0.00272 fold-change vs cycle 0 | 0.902 ± 0.0335 fold-change vs cycle 0
AAATTG | 1.6 ± 0.125 fold-change vs cycle 0 | 1.53 ± 0.0609 fold-change vs cycle 0 | 1.48 ± 0.0586 fold-change vs cycle 0
